Source: PubChem
SmPrx2 inh: Schistosoma mansoni Prx2 inhibition | S. mansoni Prx2 activity coupled to TGR/GSH (TGR is thioredoxin glutathione reductase), NADPH fluorescence loss, qHTS | AID 448 | Potency, µM | 65,000 compounds, 0.07% hits
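Prx2 activity was followed as the loss of NADPH fluorescence (ex 365/em 450 nm), read every 30 sec for 8 min after H2O2 start. The enzyme mix (50 nM Prx2, 25 nM TGR, GSH, NADPH; pH 7.4 phosphate buffer) was incubated with compound for 15 min at room temperature first.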
AmpC nodet inh: blocks E. coli AmpC beta-lactamase in absence of detergent. 71,000 compounds, 1.8% hits. AmpC nitrocefin hydrolysis, absorbance 480 nm, no detergent. P00811. Potency, µM (top dose mostly 28.7 µM)
Target sequence (P00811 whole entry, looked up): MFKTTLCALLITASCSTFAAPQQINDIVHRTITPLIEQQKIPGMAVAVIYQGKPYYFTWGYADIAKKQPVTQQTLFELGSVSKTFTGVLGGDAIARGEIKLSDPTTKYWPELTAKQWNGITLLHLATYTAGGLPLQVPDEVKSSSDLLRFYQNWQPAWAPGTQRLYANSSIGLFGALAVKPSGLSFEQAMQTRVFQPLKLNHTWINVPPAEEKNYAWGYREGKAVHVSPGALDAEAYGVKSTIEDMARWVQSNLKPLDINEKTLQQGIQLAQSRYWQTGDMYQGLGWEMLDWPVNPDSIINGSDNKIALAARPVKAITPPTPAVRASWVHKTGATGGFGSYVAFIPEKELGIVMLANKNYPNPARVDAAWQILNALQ
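AmpC in 20 mM phosphate buffer pH 7.0 was preincubated 15 min at room temperature with compounds. Nitrocefin (800 uM stock) was then added and hydrolysis followed at 480 nm every 20 s for 4 min.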
AmpC inh det: blocks E. coli AmpC beta-lactamase in presence of detergent | P00811 | purified AmpC, nitrocefin hydrolysis with detergent | Potency, µM (top dose mostly 28.7 µM) | AID 584 | 71,000 compounds, 0.09% hits; active means well fitted curve in the direction sought with a large enough effect; inconclusive means small, poorly fitted or top-dose-only effect
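E. coli AmpC (5.3 nM) in 20 mM phosphate pH 7.0 with 0.01% Triton X-100, preincubated 15 min RT with compound; nitrocefin (2 uL of 800 uM stock) hydrolysis followed by 480 nm absorbance every 20 s over 4 min.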
LT uptake inh: inhibitors of anthrax lethal toxin internalization. Cells, anthrax lethal toxin internalization, FRET ratio (460/530). Potency, µM (highest dose often 40 µM), hits mostly inhibitors. 70,000 compounds, 0.67% hits. AID 912; further: nearly all actives have a fitted effect of over 50% in size
Numbers stand for hits; i = inactive; ? = inconclusive; nt = no result given; [ ] = another dose, or the depositor's remark. A selection: hits, their analogues and other compounds. The true share with any hit is near 2.6%. Unless noted, the call rests on the fitted dose curve.

SMILES	SmPrx2 inh	AmpC nodet inh	AmpC inh det	LT uptake inh
O=C(COc1ccc(Cl)cc1)Nc1nc(-c2cccs2)cs1	i	?	i	10µM
CN(C)CCn1c(CO)nc2c1c(=O)n(C)c(=O)n2C	i	i[5.75 µM]	i[5.75 µM]	i[8 µM]
O=C(Nc1ccc([N+](=O)[O-])cc1Cl)c1cc(Cl)ccc1O	i	i	i	0.25µM
CO[C@@H]1CC[C@@]2(C)[C@@H](CC[C@@]3(C)[C@H]2CC=C2[C@H]4CC(C)(C)[C@H](O)[C@@H](OC(C)=O)[C@]4(CO)[C@H](O)C[C@]23C)[C@@]1(C)CO (tested in a mixture with another compound)	i	i	i	i[3.58 µM]
O=C(CC1Oc2ccccc2NC1=O)NCc1ccccc1 (stereo unspecified)	i	i	i	i
Cc1ccc(CNC(=O)c2cc3c(-c4ccc(Cl)cc4)nn(C)c3s2)o1	i	4µM[single pt active]	i	i
COc1cccc2c1C(=O)c1c(O)c3c(c(O)c1C2=O)C[C@@](O)(C(C)=O)C[C@@H]3O[C@H]1C[C@H](N)[C@H](O)[C@H](C)O1	i	i	i	16µM
COc1cccc(Cn2nnc(C(=O)NCc3ccc(F)cc3)c2N)c1	i	3.98µM[single pt active]	i	i
O=C(NCCN1C(=O)C2C3C=CC(C3)C2C1=O)Nc1ccccc1O (stereo unspecified)	i	4µM[single pt active]	i	i
CC1CCN(S(=O)(=O)N2CCC(C(=O)N3CCC(N(C)CC4CCCO4)CC3)CC2)CC1 (stereo unspecified)	i	4µM[single pt active]	i	i
O=C(Nc1cccc(-c2nnc(-c3ccccc3)o2)c1)c1ccc(Br)o1	?	i	i	10µM
CCOC(=O)c1c(NC(=O)CN2CCN(c3ccccn3)CC2)sc2c1CCCC2	i	i	i	i
COc1ccc(C)cc1NC(=O)c1nnn(Cc2cccc(F)c2)c1N	nt	3.2µM[single pt active]	i	i
Cc1nc2c3ccccc3n(CC(=O)c3ccc(F)cc3)c(=O)n2n1	i	4µM[single pt active]	i	?
Cn1nc(-c2ccc(Cl)cc2)c2cc(C(=O)NCCCN3CCCC3)sc21	i	4µM[single pt active]	i	2µM
COc1ccc(C(=O)[C@H](Br)[C@H](Br)C(=O)O)cc1	?	i[5.75 µM]	i[5.75 µM]	i[8 µM]
CC1CCN(c2c(NCc3ccc(C(=O)NCC4COc5ccccc5O4)cc3)c(=O)c2=O)CC1 (stereo unspecified)	i	4µM[single pt active]	i	i
COCCNC(=O)c1cc2c(-c3ccc(Cl)cc3)nn(C)c2s1	i	i	i	i
Cc1cc(=O)n2nc(N3CCC(C(=O)NC4CCCc5ccccc54)CC3)sc2n1 (stereo unspecified)	i	i	i	i
CC(C)Cc1cc(C(=O)Nc2ccc(F)cc2F)no1	i	4µM[single pt active]	i	i
CC[C@H](CO)NCCN[C@@H](CC)CO	i	i	i	i[3.58 µM]
Cn1nc(C(=O)NCCN2CCOCC2)c2ccccc2c1=O	i	i	i	i
O=C(COc1ccccc1)Nc1cccc(-c2nnc(-c3ccccc3)o2)c1	i	i	i	10µM
COc1cccc(-c2nc(N(C)Cc3ccco3)c3ccccc3n2)c1	i	i	i	?
Nc1ncn([C@@H]2O[C@@H](CO)[C@@H](O)[C@H]2O)c(=O)n1	i	i	i	i
SMILES	SmPrx2 inh	AmpC nodet inh	AmpC inh det	LT uptake inh
COc1ccccc1N1CCN(Cc2cc(Br)c(O)c3ncccc23)CC1	i	2.5µM[single pt active]	i	?
Cc1ccc(-n2nc(-c3ccc(N)cc3)cc2N)cc1	i	3.2µM[single pt active]	i	?
CCOC(=O)CCc1c(C)c2ccc(OCc3nn[nH]n3)cc2oc1=O	i	i	i	?
Nc1nc2n(n1)C(c1c(F)cccc1Cl)CC(c1ccc(F)cc1)N2 (stereo unspecified)	i	3.98µM[single pt active]	i	i
Cc1cnc(NC(=O)CCCSc2nc3ccccc3s2)s1	i	13µM	i	i
O=S(=O)(c1ccc(S(=O)(=O)N2CCN3CCCC3C2)cc1)N1CCCC1 (stereo unspecified)	i	i	i	i
OB(O)c1ccc(Br)cc1	nt	nt	nt	i
CCCCN(C(=O)c1ccc(Cl)cc1)C1CC2CCC(C1)N2C (stereo unspecified)	i	4µM[single pt active]	i	?
COc1ccccc1CN(Cc1cc2c(C)ccc(C)c2[nH]c1=O)Cc1nnnn1Cc1ccco1	i	i	i	16µM
O=C(CSc1nnc(Cc2cc(=O)[nH]c(=O)[nH]2)n1-c1ccc(F)cc1)N1CCCCC1	i	4µM[single pt active]	i	i
CC[C@](N)(CCC(=O)O)C(=O)O	i	i	i	i
COc1ccccc1C(=O)n1nc(-c2cccnc2)nc1N	i	3.98µM[single pt active]	i	i
Cc1ccc(CNC(=O)CS(=O)Cc2nc(-c3ccccc3C)oc2C)cc1 (stereo unspecified)	i	i	i	?
COc1ccc(CC(=O)Nc2cccc(-c3nnc(-c4ccc(C)cc4)o3)c2)cc1OC	i	i	i	3.16µM
COC(=O)c1ccc(CSc2nc3scc(-c4cccs4)c3c(=O)[nH]2)o1	i	13µM	i	i
Cc1cccc2cc(C#N)c(SCC(=O)N3CCC(C)CC3)nc12	i	i	i	i
CCn1c(=O)c2cc(C(=O)NCc3cccs3)sc2c2ccccc21	i	4µM[single pt active]	i	i
Nc1nc2n(n1)C(c1cccc(Br)c1)CC(c1ccc(F)cc1)N2 (stereo unspecified)	i	i	i	i
NC(CCl)=N[C@H]1CN2CCC1CC2	i	i[5.75 µM]	i[5.75 µM]	i[8 µM]
CO[C@@H]1COC(=O)CC=C[C@@H](C)[C@@H]2C=C[C@@H](O)[C@@H](COC(=O)C/C=C\[C@H]1C)O2	nt	nt	nt	i[8 µM]
Nc1nc2n(n1)C(c1ccco1)CC(c1ccc(F)cc1)N2 (stereo unspecified)	i	i	i	i
CN1CCN(CCCNC(=O)c2cc3c(-c4ccc(Cl)cc4)nn(C)c3s2)CC1	i	i	i	6.31µM
N#Cc1cccc(-c2nc(NCc3ccccc3)c3ccccc3n2)c1	i	i	i	?
Cc1c(NC(=O)c2ccc(N3C(=O)C4C5C=CC(C5)C4C3=O)cc2)c(=O)n(-c2ccccc2)n1C (stereo unspecified)	i	i	i	?
C=C1CC[C@H]2C(C)(C)[C@H](O)CC[C@]2(C)[C@@H]1COc1ccc2ccc(=O)oc2c1	i	i	i	?
SMILES	SmPrx2 inh	AmpC nodet inh	AmpC inh det	LT uptake inh
CC(C)C[C@@H](CC(=O)N[C@H](CC(=O)N[C@@H]1CCNC[C@H]1C(=O)N[C@H](CC(=O)N[C@@H](CCC(=O)O)CC(=O)O)Cc1ccccc1)C(C)C)NC(=O)[C@@H]1CNCC[C@H]1N	i	i	i	?
O=C1Nc2ccccc2OC1CC(=O)N1CCCC1 (stereo unspecified)	i	4µM[single pt active]	i	i
C[C@H](O/N=C1/[C@H]2O[C@@H]2[C@@H](O)[C@H]2[C@H]1CCn1c(=O)n(-c3ccccc3)c(=O)n12)c1cn([C@H]2COC[C@H]2O)nn1	nt	nt	nt	i[0.064 µM]
Cn1c(C(=O)NCCN2CCOCC2)cc2c(=O)n(C)c3ccccc3c21	i	i	i	i
O=C1[C@@H]2C=CC=CC2=NC(=S)N1CCN1CCC(=C(c2ccc(F)cc2)c2ccc(F)cc2)CC1	i	6.3µM	i	i
CS(=O)(=O)Nc1ccc(Nc2c3ccccc3nc3ccccc23)cc1	i	i[5.75 µM]	i[5.75 µM]	?
